Shown are actives, neighbours in structure and some others; about 13% of the full set was active somewhere.
RAM inhibit: blocks the yeast RAM network; 1.8% of 190,000 active; inhibition, % at 50 µM; S. cerevisiae dse1pr::URA3 reporter, 5-FOA growth OD615, 2 d; analog-sensitive cbk1-as2 kinase mutant strain; AID 868;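 active = inhibition above a set limit, 3 SD over mean compound inhibition, cut at about 8.4% in these data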;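 also: inhibition rescues growth on 5-FOA so higher OD means more RAM inhibition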
CHOP inh: CHOP inhibition in unfolded protein response; CHO-K1 CHOP-promoter luciferase, tunicamycin-induced, 15-18 h; inhibition, % at 10 µM; 3.8% of 220,000 active; AID 2732;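 active = compounds that reduced the stress-induced luciferase reporter signal by more than about 70% of percent inhibition, limit read from the data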
L major viab: Leishmania major promastigote growth inhibition | Leishmania major promastigotes, resazurin fluorescence viability | inhibition, % at 10 µM | 9% of 200,000 active | AID 1063; in the data active = inhibition above about 50%;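 also: promastigotes grown with compound for 44 hours at 28 °C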
WT yeast gro inh: growth inhibition of WT yeast, mitochondrial fusion screen; 2.1% of 190,000 active; inhibition, % at 10 µM; mitochondrial fusion phenotypic screen, WT strain; in the data active = inhibition above about 58%; tested in S. cerevisiae
Each line names hits and unclear results; the compound was inactive in the other large screens.

CCN(CC)CCCN1C(=O)C(O)=C(C(C)=O)C1c1ccc(OC)cc1OC (stereo unspecified)	none (no result: RAM inhibit, CHOP inh, L major viab)
COC(=O)c1ccc(Cc2ccc(C(=O)OC)o2)o1	none
CC(=O)c1cccc(NC(=O)COC(=O)C2=COCCO2)c1	none
Cc1cc(C(=O)N2CCCC(C(=O)c3cccc(C(F)(F)F)c3)C2)nc(C)n1 (stereo unspecified)	none
O=C(CN1CCN(CCN2C(=O)c3cccc4cccc(c34)C2=O)CC1)c1ccc(F)cc1	none
Cc1sc(NC(=O)CN2CCOCC2)nc1-c1ccc2c(c1)CCN2S(=O)(=O)c1ccccc1	CHOP inh 72, L major viab 97 (no result: WT yeast gro inh)
Cc1ccc(CNc2oc(-c3ccco3)nc2S(=O)(=O)c2ccccc2)cc1	WT yeast gro inh 63
Cc1sc2ncnc(N/N=C/c3ccccc3O)c2c1C	L major viab 100
O=C(c1ccc(Cl)cc1)c1nnc(-c2ccncc2)o1	none
CC(CCc1ccccc1)NC(=O)c1ccc(C(=O)NC(C)CCc2ccccc2)cc1 (stereo unspecified)	CHOP inh 82
CNCc1ccccc1OCC(=O)Nc1ccccc1OC	none
NC(=O)CC(NC(=O)Cc1cccc2ccccc12)c1ccc(NC2CCCCCC2)c([N+](=O)[O-])c1 (stereo unspecified)	CHOP inh 95.5 (no result: RAM inhibit, L major viab, WT yeast gro inh)
O=C(O)c1ccc(C[n+]2c(-c3ccccc3)csc2Nc2ccccc2)cc1	none
CCN1C(c2ccccc2)=C(c2ccccc2)S/C1=C\C=C1/SC(=S)N(C)C1=O	none (no result: RAM inhibit, CHOP inh, WT yeast gro inh)
Cc1ccsc1/C=N/Nc1nc(=O)[nH]nc1C	WT yeast gro inh 70
COc1ccc(C/C(N)=N/OC(=O)C(c2ccccc2)c2ccccc2)cc1OC	L major viab 65
S=c1[nH]cnc2scc(-c3ccccc3)c12	L major viab 99
O=S(=O)(c1ccc(F)c2ccccc12)N1CCCCC1	RAM inhibit 8.9
CC(C)Sc1oc(-c2ccco2)nc1S(=O)(=O)c1ccc(F)cc1	none
C=CCNC(=O)C(C#N)c1nc2ccccc2nc1N1CCCCCC1 (stereo unspecified)	RAM inhibit 9.0
Cc1cc(C)n(C(=O)Cn2nc([N+](=O)[O-])c(Br)c2C)n1	none
O=C1c2ccncc2C(=O)N1Cc1cccc(Cl)c1	none
COc1cccc(/C=N/Nc2ncnc3scc(-c4ccccc4)c23)c1OC	CHOP inh 71
CN(C)c1ccc(/C=N/NC(=O)c2cccc(C(=O)N/N=C/c3ccc(N(C)C)cc3)n2)cc1	RAM inhibit 9.9
COC(=O)c1c(NC(NC(=O)C(C)C)C(Cl)(Cl)Cl)sc2c1CCC2 (stereo unspecified)	L major viab 53, WT yeast gro inh 60
COc1ccc(C(=O)N2CCOC2CNC(=O)C(=O)NCc2ccc(Cl)cc2)cc1 (stereo unspecified)	none
COc1cc(NC(=S)N2CCN(CCO)CC2)c(OC)cc1Cl	none
CNC(=O)c1ccc(NC(=O)/C=C/c2cccc(F)c2)cc1	none
CCCC(=O)N=C1SC2CS(=O)(=O)CC2N1c1ccc(-c2nc3ccc(C)cc3s2)cc1 (stereo unspecified)	CHOP inh 77
Cc1ccc(-c2nc(N)n(C(=O)Cc3ccccc3)n2)cc1	CHOP inh 86
Cc1cccc2sc(NC(=O)CCNS(=O)(=O)c3cccs3)nc12	none
COc1cccc2cc(-c3nc4ccccc4o3)c(=O)oc12	L major viab 58.4
N#CC1=C2SCN(Cc3ccco3)CN2C(=O)CC1c1c(F)cccc1Cl (stereo unspecified)	L major viab 75
O=C1c2cccc3cccc(c23)C(=O)N1CCN1CCN(C(=S)Nc2ccc(F)cc2)CC1	L major viab 59
Cc1ccc(/C=C/S(=O)(=O)NCC(=O)OCC(=O)N2CC(=O)Nc3ccccc32)cc1	none (no result: RAM inhibit, L major viab, WT yeast gro inh)
CCOC(Cn1c(-c2ccc(OC)cc2)nc2ccccc21)OCC	L major viab 64
Cc1ccc(OCC(=O)Nc2ccc3c(c2)OCCO3)cc1C	none
COc1ccc(-n2cc(CNCCc3ncc(C)[nH]3)c(-c3ccccc3Cl)n2)cc1	L major viab 100.5
CC(C)Cn1c(N)c(C(=O)COC(=O)c2cc(C(F)(F)F)nc3ccccc23)c(=O)n(C)c1=O	none
CCOC(=O)C1(Cc2ccc(Cl)cc2)CCN(Cc2cnc(N)nc2)CC1	L major viab 53.2
Cc1cccc(-n2c(-c3csc4ccccc34)n[nH]c2=S)c1	WT yeast gro inh 64.2
CCC(C)Sc1nc2c([nH]c3ccccc32)c(=O)n1C (stereo unspecified)	none
Cc1cc(C(F)(F)F)c(C#N)c(Sc2ccccc2)n1	RAM inhibit 10.0
Cc1cc(N2CCCC2)c(F)cc1/C=C\[N+](=O)[O-]	L major viab 52
O=C(Nc1ccc(Cl)c([N+](=O)[O-])c1)Nc1nc2ccccc2s1	CHOP inh 92 (no result: RAM inhibit, L major viab, WT yeast gro inh)
Cc1cc(NN)nc2ccc(Cl)cc12	none
Cc1cc(NC(=O)c2ccc(F)cc2F)n(-c2nc3ccccc3[nH]2)n1	none
Cc1ccc(Cn2ccc(NC(=O)c3cc(-c4ccc(Cl)cc4)on3)n2)cc1	L major viab 57
Cc1nc([N+](=O)[O-])c(Br)n1CC(=O)c1ccc(Br)cc1	L major viab 98
Cc1ccc(Cn2nc(C)c(NC(=O)c3cc(C)no3)c2C)cc1	none
Cc1ccc(C)n1-c1sc2c(c1C#N)CCCC2	RAM inhibit 10
N#CC(C#N)=Cc1ccccc1OCc1ccccc1	none (no result: RAM inhibit, L major viab, WT yeast gro inh)
Cc1ccc(S(=O)(=O)NCC(=O)N/N=C/c2ccccc2O)cc1	none
CCOc1cc(/C=N/Nc2nc(-c3cccs3)c(NC(C)=O)s2)ccc1O	none (no result: RAM inhibit, L major viab, WT yeast gro inh)
O=C(CNc1ccccc1)NN=C1CCCC1	none
O=C1CC2(CCCC2)C(=O)N1c1ccc(S(=O)(=O)NCC2CC2)cc1Cl	none (no result: RAM inhibit, L major viab, WT yeast gro inh)
COc1ccccc1NS(=O)(=O)c1cc([N+](=O)[O-])ccc1N/N=C/c1c(C)[nH]c2ccccc12	RAM inhibit 11, CHOP inh 84
CS(=O)(=O)N1CCN(c2ccccc2NC(=O)c2ccc(-c3ccc(Br)cc3)o2)CC1	L major viab 53
CC(C)C(c1nnnn1Cc1ccc(F)cc1)N1CCN(c2ccc(O)cc2)CC1 (stereo unspecified)	none
Cc1cc2cc(CN(Cc3ccc4c(c3)OCO4)C(=O)c3cnccn3)c3nnnn3c2cc1C	none
CCOC(=O)C(=O)/C(=C\N(C)C)c1onc(-c2c(Cl)cccc2Cl)c1C(=O)OC	none
COc1ccc(-c2nc3ccccc3n2Cc2ccc(C)cc2)cc1	L major viab 82
COc1ccc(/C=N/n2c(-c3ccco3)nc3ccccc3c2=O)cc1	CHOP inh 80.0
O=C(CN1CCOCC1)Nc1ccccc1Sc1ccc(Cl)cc1	none
Cc1onc(COc2ccccc2O)c1Br	none
COc1ccc(NC(=S)N(CCCN2CCOCC2)Cc2ccco2)cc1	none
CCOC(=O)CC(=O)NC1(Cc2ccc(O)cc2)CCCCC1	none
COc1ccc(Cn2c(-c3ccc(C)cc3)c[n+]3ccccc23)cc1	L major viab 100, WT yeast gro inh 60
O=c1cc(-c2ccccc2Cl)oc2ccc([N+](=O)[O-])c(O)c12	WT yeast gro inh 64

Assay outcomes: PubChem BioAssay, several laboratories
